# Compound activity (PubChem BioAssay)
# Only some compounds are listed: those with a hit (about 19% of all), similar ones and a draw of the others.
# MCF10A rereplic – DNA re-replication induction in MCF 10a cells; Potency, µM (top dose mostly 46.1 µM), without a hit: at the top dose activity, positive = re-replication, actives largely listed as activators; AID 624296; MCF 10A DNA re-replication, Hoechst nuclear intensity, 48 h; 350,000 tested, 2.9% active; note: potency is the fitted concentration of half-maximal effect; % of control where 0% means no effect; nearly all actives have a fitted effect of over 50% in size
# Chronic BCR inh – chronic active BCR signaling inhibition; 340,000 tested, 0.05% active; ABC-DLBCL IkBa-CBG/CBR reporter, luminescence ratio, 4 h; Potency, µM (series often up to 46.1 µM), for the others: top-dose activity change, negative = inhibition, usual class: inhibitors; active = well fitted inhibition curve with a large enough effect in the signal ratio, with a control signal flat, not every such curve was filed as active; inconclusive = small, poorly fitted or top-dose-only effect, or effect the other way, or a change in a side signal; the % refers to the signal ratio;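 note: potency is the fitted concentration of half-maximal effect; plate controls were basal doxycycline-induced cells for no effect and cells given 10 µM MG132 for full effect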
#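 TMD8 ABC-DLBCL cells carrying doxycycline-inducible green luciferase fused to IkappaBalpha plus unfused red luciferase were exposed to compounds (up to 46 uM) for 4 hrs at 37C. Activity came from the overlap-corrected green/red luminescence ratio.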
# DT40 TDP1 CPT – growth inhibition of DT40 Tdp1-/-;hTDP1 cells with camptothecin (screen for TDP1 inhibitors); 420,000 tested, 12% active; Potency, µM (series often up to 46.2 µM), inactives show at the top dose activity change, negative = growth inhibition, actives largely listed as inhibitors; chicken DT40 Tdp1-/-;hTDP1 cells + 20 nM CPT, ATP luminescence, 48 h; note: potency is the fitted concentration of half-maximal effect; % is set by controls: 0 for no effect and ±100 for the full control effect; nearly all actives have a fitted effect of over 55% in size
#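 Chicken DT40 Tdp1-/- cells stably complemented with human TDP1 were seeded at 400 cells/well in medium containing 20 nM camptothecin, exposed to pin-transferred compounds, and grown at 37 °C for at least 48 hr. Viability was read as ATP luminescence.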
# DT40 TDP1 no CPT – qHTS for Inhibitors of human tyrosyl-DNA phosphodiesterase 1 (TDP1): qHTS in cells in absence of CPT. DT40 Tdp1-/- hTDP1 cells, no CPT, ATP luminescence, 48 h. Potency, µM (series often up to 46.2 µM), for the others: top-dose activity change, negative = growth inhibition, hits mostly inhibitors. 420,000 tested, 15% active. AID 686978, 2013; note: potency is the fitted concentration of half-maximal effect; % is set by controls: 0 for no effect and ±100 for the full control effect; nearly all actives have a fitted effect of over 55% in size
#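 No-CPT arm: Tdp1-/-;hTDP1 DT40 cells (400/well) plus compounds, incubated ≥48 hr at 37 °C. Readout CellTiter-Glo luminescence.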
# SW480 rerep – DNA re-replication induction in SW480 cells. AID 624297. Potency, µM (top dose mostly 46.1 µM), without a hit: at the top dose re-replication activation, actives largely listed as activators. 340,000 tested, 1.8% active. SW480 DNA re-replication, Hoechst DNA content imaging, 48 h; note: potency is the fitted concentration of half-maximal effect; % of control where 0% means no effect; nearly all actives have a fitted effect of over 55% in size
#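 Image-based DNA-content assay: after two days of treatment, nuclei were labelled with the DNA dye Hoechst and imaged, and hits were compounds raising the count of nuclei showing high fluorescence intensity.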
# IL-1B inflam inh – inhibitors of inflammasome signaling (IL-1 beta secretion). THP-1 LPS/ATP IL-1B secretion, AlphaLISA, 16 h; active compounds read low. activity change, % at 57.5 µM. 360,000 tested, 4.7% active. AID 743279; in the data active = activity change below about -50%; inconclusive = mostly about -30% to -49%; note: % is set by controls: 0 for no effect and ±100 for the full control effect
#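 THP-1 cells pretreated 1 hr with compounds (up to 57.5 uM final), then stimulated with LPS (250 ng/mL final) plus ATP (1.25 mM final); secreted IL-1B measured by AlphaLISA after 16 hr, decreased signal indicating inhibition.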
# * = called active by the depositor; u = inconclusive; x = no result given; [ ] = another dose, or the depositor's remark. Unless noted, calls come from the whole dose curve; as a rule, active = well fitted curve in the direction sought with a large enough effect; inconclusive = small, poorly fitted or top-dose-only effect, or another doubt; inactive = no such curve, though single readings can be large; an effect the other way counts as inactive or inconclusive.
SMILES,MCF10A rereplic,Chronic BCR inh,DT40 TDP1 CPT,DT40 TDP1 no CPT,SW480 rerep,IL-1B inflam inh
CCC(C(=O)Nc1ccc(C(C)=O)cc1)n1cnc2nc3c(cc2c1=O)CCCC3 (centres undefined),x,x,-23%,u,x,x
CNc1ncnc2c1ncn2[C@H]1CN(Cc2ccncc2)C[C@@H](CO)O1,x,x,6%,21%,x,40
CC(=O)Nc1ccc(S(=O)(=O)N2CCC(c3nnc(-c4ccc(C)cc4)o3)CC2)cc1,18%,-10%,u,21µM*,1%,-14
CCn1nnnc1NCc1ccc(SC)cc1,6%,2%,-3%,9%,u,-77*
Cc1ccccc1-c1ccc2ncnc(-n3ccnc3)c2c1,x,x,21µM*,21µM*,x,x
COc1cccc(N2CC(O)=C(c3nc4ccccc4s3)C2=N)c1,u,u,1.6µM*,1.5µM*,3.7µM*,61
COc1ccc(CN2CCc3ccc(NC(=O)CCc4ccccc4OC)cc3C2)c(O)c1,10%,u,15µM*,23µM*,3%,u
O=C(CN1CCN(S(=O)(=O)c2ccc(Br)cc2)CC1)N/N=C/c1cccnc1,-1%,-15%,u,-15%,x,8
C=C(c1ccc2ccccc2n1)c1cccs1,x,x,11µM*,14µM*,x,x
COc1ccc(CCNC(C)C(=O)Nc2ccc(S(N)(=O)=O)cc2)cc1 (centres undefined),0%,2%,-14%,9%,u,-3
CN1C(C(=O)NCCc2cccs2)CC2Cn3c(nc4cc(Cl)c(Cl)cc43)C21 (centres undefined),1%,-6%,u,u,-25%,-7
COc1ccc2nc(C)cc(N3CCOCC3)c2c1,1%,5%,-26%,-24%,-3%,13
Cc1ccc(S(=O)(=O)N(CCCN2CCCC2=O)Cc2cc3c(C)ccc(C)c3[nH]c2=O)cc1,1%,-1%,18µM*,23µM*,0%,-2
Nc1ncc(Br)cc1S(=O)(=O)Nc1cc(C(F)(F)F)cc(C(F)(F)F)c1,u,u,u,18µM*,4%,-5
CCCN1CCc2c(sc3nc(SCC)n(-c4ccc(OC)cc4)c(=O)c23)C1,21µM*,u,u,13µM*,12%,1
O=C(Nc1cccc(-c2cccc(F)c2)c1)C1CCN(C2CCOCC2)CC1,13%,0%,u,u,-4%,-1
C/C=C(/CCC1NCCc2c1[nH]c1ccccc21)[Si](C)(C)C (centres undefined),u,x,3.3µM*,2.9µM*,u,-99*
CCCS(=O)(=O)c1nc(S(=O)(=O)c2ccc(C)cc2)c(NCCCOC(C)C)s1,x,x,u,16µM*,x,x
CCCN1CCN(c2ncc3c(n2)CCN(Cc2ccc(OC)c(OC)c2OC)C3)CC1,x,x,u,18µM*,x,x
CC(=O)n1c(-c2ccccc2)c(-c2ccccc2)n(C)c1=O,16%,x,-26%,u,-14%,-4
COc1ccc(OC)c(-c2nnc(SCC(=O)N3CCCC3)o2)c1,0%,-3%,8%,-13%,-13%,5
O=[N+]([O-])c1ccc(N2CCN(S(=O)(=O)c3ccc(Cl)cc3)CC2)cc1NCC1CCCO1 (centres undefined),u,3%,-8%,-5%,-3%,-2
CCOc1ccc(C(=S)N2CCCC2)cc1,1%,-57%,-5%,-5%,2%,23
Cc1oc(-c2ccccc2)cc1C(=O)NC1CCN(Cc2ccccc2)CC1,-2%,u,-19%,-27%,-12%,-22
COc1ccc(Br)cc1C=NNS(=O)(=O)c1ccc(C)cc1,x,x,u,7.3µM*,x,73
SMILES,MCF10A rereplic,Chronic BCR inh,DT40 TDP1 CPT,DT40 TDP1 no CPT,SW480 rerep,IL-1B inflam inh
Cc1cccc(C)c1N1CC(c2nc3ccccc3n2CC(=O)OC(C)C)CC1=O (centres undefined),x,x,u,16µM*,x,x
COc1ccc(CCNCCC(c2ccccc2)c2ccccc2)cc1OC,x,x,18µM*,18µM*,x,-54*
CCCn1c(=O)c2sccc2n2c(CCCC(=O)NCC3CCCO3)nnc12 (centres undefined),3%,6%,-9%,16%,-24%,10
C=CCCN([C@H](CO)Cc1ccccc1)S(=O)(=O)c1ccccc1Br,u,4%,u,-20%,-3%,-9
CCCc1cc(=O)oc2cc(OC(C)C(=O)NCC3CCC(C(=O)O)CC3)ccc12 (centres undefined),0%,-4%,u,4%,-10%,0
Cc1ccc(NC(=O)C2(C)CCN2CCc2ccccc2)cc1 (centres undefined),x,x,u,u,x,0
CN(C(=O)c1ccco1)c1nc(CC(=O)Nc2ccccc2)cs1,30%,-10%,-32%,u,-4%,-2
Cc1cc(N)n(-c2ccc(S(=O)(=O)c3ccc(C(C)C)cc3)cc2)n1,13%,3%,8%,u,-4%,24
Cc1ccccc1NC(=O)CSc1nnc(COc2ccc(Cl)cc2)o1,x,x,4%,0%,x,x
